Assay results from PubChem BioAssay AID372 (MTDP, 2006).
The campaign covered roughly 100,000 compounds. About 770 (0.77%) were called active. No stated cut-off is given here; in the data, active means inhibition above about 50%; inactive means the rest. For the sample, actives were picked, then their nearest neighbours and some compounds at random.

What follows are compounds tested against Gag-Pol polyprotein (Human immunodeficiency virus type 1 group M subtype B (isolate HXB2)) (UniProt P04585) (assay: RNase H inhibition, HIV 1 Gag Pol polyprotein, FRET biochemical assay, screening (AID 372)). Settings: HIV-1 RT RNase H, FRET RNA/DNA substrate fluorescence; at 10 µM; hits give high values.

| SMILES | inhibition |
| --- | --- |
| O=C(CSc1nnnn1-c1ccccc1)Nc1ccc(C(=O)O)cc1 | 0% (inactive) |
| O=c1c(N=Nc2ccc(Br)cc2)c(O)n(-c2ccccc2)c(=O)n1-c1ccccc1 | 17% (inactive) |
| O=C(CSc1nnc(-c2ccccc2)n1-c1ccccc1)N/N=C/C=C/c1ccccc1 | 15% (inactive) |
| COc1ccc(C(C)=O)cc1CSc1cc(C)c2ccccc2n1 | 46% (inactive) |
| O=C1/C(=C/c2cccc(O)c2)SC(=S)N1c1cccc(Cl)c1 | 19% (inactive) |
| O=C(N/N=C/c1ccc(Cl)cc1Cl)c1cc(Br)ccc1O | 0% (inactive) |
| O=C(Nc1nnc(CSCc2ccccc2F)s1)Nc1ccc(Cl)cc1Cl | 53% (active) |
| CC(C)Cn1nc(-c2ccccc2)c2ccccc2c1=O | 18% (inactive) |
| COc1ccccc1OCC(=O)N/N=C/c1ccc(C)cc1C | 11% (inactive) |
| CCN(CC)c1ccc(Nc2nc(-c3sc(N)nc3C)cs2)cc1 | 28% (inactive) |
| CC(C)(C)c1ccc(Oc2ccc3noc4c3c2C(=O)c2ccccc2-4)cc1 | 50% (active) |
| Cc1ccc(S(=O)(=O)/N=C2/C=C(N3CCOCC3)C(=O)c3ccccc32)cc1 | 5% (inactive) |
| CC(=O)Nc1nc2c(s1)C(=O)NCCC2 | 5% (inactive) |
| Cc1cc(Cl)ccc1OCC(=O)Nc1ccccc1C(N)=O | 7% (inactive) |
| COc1ccc(-n2nc3cc(C)c(NC(=O)/C=C/c4ccccc4)cc3n2)cc1 | 42% (inactive) |
| O=C(N/N=C/c1ccc(O)cc1O)c1cc(Br)cc(Br)c1O | 12% (inactive) |
| CCC(=O)N(Cc1ccco1)C1CC(=O)N(c2ccccc2)C1=O (centres undefined) | 0% (inactive) |
| O=C(Nc1ccccc1C(=O)N1CCCC1)c1ccccc1 | 0% (inactive) |
| COc1ccc(OCC(=O)N/N=C\c2cc(O)c(O)c(Br)c2)c(Br)c1 | 64% (active) |
| Cc1ccc2oc(-c3cccc(NC(=O)Cc4ccc(Cl)cc4)c3)nc2c1 | 42% (inactive) |
| O=C(Nc1ccc2c(c1)C(=O)c1ccccc1C2=O)c1cccc(Cl)c1 | 60% (active) |
| O=C1NC(=O)N(Cc2ccccc2)C(=O)/C1=C/c1ccc(-c2cccc([N+](=O)[O-])c2)o1 | 38% (inactive) |

| SMILES | inhibition |
| --- | --- |
| N#C/C(=C\c1ccc(O)c(O)c1)c1nc(-c2cccc([N+](=O)[O-])c2)cs1 | 60% (active) |
| O=C1NC(=O)N(c2cccc(F)c2)C(=O)/C1=C/c1cccn1-c1ccccc1 | 24% (inactive) |
| CC(=O)N1N=C(c2ccc(N(C)C)cc2)CC1c1ccccc1 (centres undefined) | 11% (inactive) |
| Cc1ccc(C)c(NS(=O)(=O)c2cc(Cl)ccc2Cl)c1 | 47% (inactive) |
| COc1cccc(N=Cc2c(O)ccc3ccccc23)c1 | 13% (inactive) |
| CCOc1ccc(C(=O)Nc2ccc(C(C)=O)cc2)cc1[N+](=O)[O-] | 5% (inactive) |
| O=C(Nc1ccccc1NC(=O)c1ccccc1)c1ccccc1 | 0% (inactive) |
| COc1cccc(NC(=O)c2ccc(CN(c3ccc(C)c(C)c3)S(C)(=O)=O)cc2)c1 | 3% (inactive) |
| CCOc1ccccc1OCCOc1ccc(C)cc1C(C)(C)C | 17% (inactive) |
| O=C(Cn1cc(/C=C2/C(=O)NC(=O)N(c3cccc(F)c3)C2=O)c2ccccc21)Nc1ccccc1 | 46% (inactive) |
| O=C(c1ccccc1)c1cccc(NC(=O)C2CCCCC2)c1 | 51% (active) |
| COc1cc(/C=C/c2nc3ccccc3c(=O)n2-c2cccc([N+](=O)[O-])c2)ccc1O | 61% (active) |
| O=C(NC(=S)Nc1cccc(-c2nc3cc(Cl)ccc3o2)c1)c1ccc(Br)cc1 | 9% (inactive) |
| COc1ccc(C(=O)NC(=S)Nc2cc(-c3nc4ccccc4s3)ccc2Cl)cc1OC | 10% (inactive) |
| COc1cccc2cc(-c3csc(Nc4ccc(C(C)=O)cc4)n3)c(=O)oc12 | 14% (inactive) |
| Nc1cc(=O)[nH]c(SCC(=O)c2ccc(O)c(O)c2)n1 | 8% (inactive) |
| Nc1[nH]n(-c2ccccc2)c(=O)c1N=Nc1ccc(Cl)cc1 | 9% (inactive) |
| CC(=O)c1ccc(N2CCN(C(=O)c3cc(F)c(F)cc3Cl)CC2)c(F)c1 | 7% (inactive) |
| COc1ccccc1CNS(=O)(=O)c1ccc(Cl)cc1 | 0% (inactive) |
| COc1ccc(C2=C/C(=C/c3ccccc3OC)C(=O)O2)c(OC)c1 | 2% (inactive) |
| Cc1cc(NC(=O)c2ccc(-c3ccc(Cl)cc3)o2)ccc1NC(=O)c1ccco1 | 11% (inactive) |
| O=C(Cc1ccc(Cl)cc1)Nc1ccc(-c2nc3cc(Cl)cc(Cl)c3o2)cc1 | 50% (active) |

| SMILES | inhibition |
| --- | --- |
| COc1ccc(/C=C2/C(=O)NC(=O)N(Cc3ccco3)C2=O)cc1C | 12% (inactive) |
| Clc1ccc(Nc2nc(Oc3ccccc3)nc(N3CCOCC3)n2)cc1 | 15% (inactive) |
| CCOc1cc(/C=C2\SC(=S)NC2=O)ccc1OCCOc1ccccc1Cl | 43% (inactive) |
| Cc1cc([N+](=O)[O-])ccc1-c1ccc(/C=C2/C(=O)NC(=O)N(Cc3ccco3)C2=O)o1 | 25% (inactive) |
| COc1cccc(/C=N/N2CCN(Cc3cccc4ccccc34)CC2)c1O | 8% (inactive) |
| Cc1ccccc1C(=O)Nc1sc2c(c1C(=O)Nc1cccc3ccccc13)CCC2 | 13% (inactive) |
| COc1ccc2ccccc2c1/C=N/NC(=O)c1ccccc1C | 13% (inactive) |
| O=C(Nc1ccc(Cl)cc1)c1ccccc1C(=O)c1ccc(Cl)cc1 | 18% (inactive) |
| Cc1ccc([N+](=O)[O-])cc1NC(=O)COc1ccc(Cl)cc1C | 13% (inactive) |
| Cc1sc2nc(SCC(N)=O)[nH]c(=O)c2c1C | 0% (inactive) |
| CC(=O)N1CCN(C2=NC(=O)/C(=C/c3ccc(O)cc3)S2)CC1 | 10% (inactive) |
| Clc1ccccc1OCCCn1ccnc1 | 0% (inactive) |
| COc1ccc(C(=O)NC(=S)Nc2ccc(-c3nc4ccccc4[nH]3)cc2)cc1[N+](=O)[O-] | 60% (active) |
| CC(C)(C)c1cc(C(c2ccccc2O)N2CCOCC2)cc(C(C)(C)C)c1O (centres undefined) | 22% (inactive) |
| O=C1NC(=O)C(=Cc2ccccc2OCc2ccccc2F)C(=O)N1 | 4% (inactive) |
| CCCC(=O)Nc1sc(C(=O)N(CC)CC)c(C)c1C(=O)OC | 24% (inactive) |
| O=C(Nc1cc(C(=O)Nc2ccccc2-c2ccccc2)cc(C(=O)Nc2ccccc2-c2ccccc2)c1)c1ccc([N+](=O)[O-])cc1 | 19% (inactive) |
| O=C(c1ccccc1)c1cc(Cl)cc2c1NC(C(=O)O)C1CC=CC21 (centres undefined) | 30% (inactive) |
| NC(=O)c1c(NC(=O)c2ccc(S(=O)(=O)N3CCCCC3)cc2)sc2c1CCCC2 | 53% (active) |
| Cc1cc(C)c(C#N)c(SCC(=O)Nc2ccc(Cl)cc2)n1 | 1% (inactive) |
